Measurements published in the supplement of paper PMC10681739.

Molecular target: T1, ETS1 (UniProt P14921)
T1 sequence: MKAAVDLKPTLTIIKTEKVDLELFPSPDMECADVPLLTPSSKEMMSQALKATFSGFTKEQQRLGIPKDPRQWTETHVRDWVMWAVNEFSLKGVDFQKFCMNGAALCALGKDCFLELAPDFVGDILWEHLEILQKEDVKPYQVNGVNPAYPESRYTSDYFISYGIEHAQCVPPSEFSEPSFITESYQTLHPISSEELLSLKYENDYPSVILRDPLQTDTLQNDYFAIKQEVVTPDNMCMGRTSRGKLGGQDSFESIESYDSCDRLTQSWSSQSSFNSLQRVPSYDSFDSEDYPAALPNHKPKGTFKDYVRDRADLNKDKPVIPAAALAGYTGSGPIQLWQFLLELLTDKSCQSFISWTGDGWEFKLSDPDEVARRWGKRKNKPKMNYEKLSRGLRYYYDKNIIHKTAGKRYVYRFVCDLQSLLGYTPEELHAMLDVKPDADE
Assay: ETS1 binding intensity (PBM fluorescence) in presence of RUNX1, normalised to ETS1-only experiment (arbitrary fluorescence units); higher = stronger binding
Details: ETS1 concentration 1 nM; RUNX1 concentration 25 nM

Sequence	ETS1 binding intensity
AGGCCCCGCCCCTTCCGCCCACAGAGCCCGCCACTT	1000
ACCTGTGTTCTGGCAGGATGTGGTTGACCTCAGCAG	18700
CATACAGGATGCTGGGGTATGTAAAACAAACCACGG	678
CGGGTTGGGCAGGAAGCAGCATGACCGCAGTGGGTC	17000
CTGTCCCTAGCAGGATGTGGTTTGCACATTGCTGCT	12500
CTTGTGCCTACATCCTGTAGCTGTGGTTTAGGGACG	6810
TGACATTTCCGGCCCCACCTCGGCCCGCAGCGCCGC	1170
TGCTTCTGAGGAAGTGATCTGTGGTCAAAGAAAGAA	2040
GGGCTCCCAGAAGGATGTGGTTTCTGAGTACGTTGG	3520
CTCGCCCCATTTCCCGTAAATATCAGCCACAGACCA	464
GTGACGGATATCCACCGGGCCCTGTGGTTTCCAACA	1200
ACAGGAAATGACATCAGAATCTCCAAACCACAACCA	5020
CTGCTGACCAAAACAGGATGTGGTCTACACAAAGTG	36600
GCCCCGGAAGCTCCTTAAGGAGGACCGTGTGGGTTT	718
CAGTGACAGGAAGTGGTTCAGCGGTTGTTTAGGGCT	9430
AGGTCTCCGGAAGTGGGTCTGCGGCGCGCGGGATGC	8540
TGGGGCTAGGCTTCCGGGGCTCTGCGGTCCTCGGCC	623
CTTCTACTTCCTGCCCCGCCCCCAGCTGTGGTCACA	3150
GTCCCCGACTTCCGCTCTCGGTTGGTGGTTGGCTTT	3430
GTGAATGAGGGGGAAGGAAGTGGTTTGGAAAAATAC	2790

Sequence	ETS1 binding intensity
CCCCGCCTCTTCCGCTTCTGTGGTCTGATCTGCCTG	1040
CCAATGGGCAGGCGGAAACCGCGGGCTCGTGCTCCC	2900
GTCACAGGAAAGAAGGAGCCTCGCCTTAACCGCACC	2930
GGGGCGGCTTCCGGCGGCGTGACCTGACCGCAAGAG	4920
CCCAATTTCCTTTGCTCTGCTGTCTGCCAACCGCAA	491
GGAGCGCGCCGGAAACGCGCGGCTGCGGCCCGGGAG	4330
CACGCCTGCGGAAGATGAAAACCACACGTCATGCAG	803
GCTCCTCCCGGATATAAAGCCCCAAACCACGCCACT	1610
GGCGCGGGCTGCTTCCGGTCTGCGGGCCTGAGGAGG	5010
GGGCCCGGGCCAGGAAGTGGTTTTGCAGAGGTGTTT	7660
CCCACCCGGAAATGAGCCAACAGTGGTTTCGCCCCG	2010
CCATATCTGGCTTCCTAAGGAGGAACCACAAACCGT	828
TCTGGGGGAGGGGAAGGATGTGGTTTGCAGAGCGGA	5630
CTGTGAGGCGGAAGTGGCGGGCTCTGTGGGCGCAAG	8270
GACATCCAGGAAGTGGTGAGAAACCACGTGTGTGTT	4150
GTGGGAGCGGAAGCCTGAGCGGCCTGCGGCCTCCGG	1070
ATGAACCACTTCCTGTGTGTTCCCACAGAGGTCAGG	4320
AACGACAAACCGGAAGTATGGTTTGCCGCCTGAAGC	19500
AGGAGCCGGAAGTCCCGCCCACGCACCCCCCGCAGG	8270
AGCTGTTTGGTCACAGGATGTGGTTATTAGAATAGG	27900
